Screening data from PubChem.
Sampled rows, rich in hits. Any-hit rate of the full collection: about 4.6%.
D1 agonist: Allosteric Agonists of the Human D1 Dopamine Receptor: qHTS | D(1A) dopamine receptor (Homo sapiens), P21728 | HEK293 T-REx D1 cells, calcium flux, agonist mode | activation, % at 2 µM | 1% of 360,000 active | AID 504660, 2011
Target sequence (P21728 whole entry, looked up): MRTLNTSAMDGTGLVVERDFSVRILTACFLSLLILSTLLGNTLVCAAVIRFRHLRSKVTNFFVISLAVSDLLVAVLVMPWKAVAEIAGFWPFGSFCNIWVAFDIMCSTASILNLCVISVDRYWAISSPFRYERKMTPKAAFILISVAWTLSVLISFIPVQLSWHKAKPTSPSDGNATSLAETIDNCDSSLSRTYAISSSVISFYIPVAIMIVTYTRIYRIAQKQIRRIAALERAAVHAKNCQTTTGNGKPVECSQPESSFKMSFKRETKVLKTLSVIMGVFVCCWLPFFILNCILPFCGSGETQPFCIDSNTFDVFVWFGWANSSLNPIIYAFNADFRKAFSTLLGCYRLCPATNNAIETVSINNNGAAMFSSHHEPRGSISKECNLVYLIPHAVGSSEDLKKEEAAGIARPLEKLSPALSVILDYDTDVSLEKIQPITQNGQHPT
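Agonism was scored from calcium flux recorded over 180 s (1 read/s) after pintool compound addition, following a 10-cycle baseline. Cells were inducible force-coupled HEK293 TREx D1, plated overnight at 30 C and loaded with no-wash calcium dye.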
D1 potentiator: Potentiators of Human D1 Dopamine Receptor: qHTS | potentiation, % at 10 µM | HEK293 TREx D1 cells, calcium flux, dopamine EC20 potentiation | AID 504651, 2011 | 0.036% of 360,000 active; in the data active = potentiation above about 30%
TRHR ag: qHTS for Small Molecule Agonists and Allosteric Enhancers of Human TRH Receptor: Primary Screen for Agonists | Thyrotropin-releasing hormone receptor (Homo sapiens), P34981 | TRHR cells, calcium flux fluo-8, FDSS agonist mode | activation, % at 2 µM | 0.18% of 360,000 active | AID 493084, 2011
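In this calcium-flux screen, cells bearing human TRHR are dye-loaded with fluo-8, baselined for 10 cycles, then exposed to library compounds; positive kinetic calcium responses during the agonist phase mark hits, with TRH as control.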
D1 antag: Antagonist of Human D 1 Dopamine Receptor: qHTS; D(1A) dopamine receptor (Homo sapiens), P21728; HEK293 TREx D1 cells, calcium flux, dopamine EC80; stronger effect = lower value; 3.2% of 360,000 active; activity change, negative = inhibition, % at 10 µM; in the data active = activity change below about -30%
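Calcium flux readout: force-coupled, inducible Hek293 Trex D1 line, cells induced overnight at 30 C with tetracycline, dye-loaded 30–90 min at RT. Antagonism scored against EC80 dopamine challenge given 180 s after compound.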
TRHR PAM: qHTS for Small Molecule Agonists and Allosteric Enhancers of Human TRH Receptor: Primary Screen for Enhancers. enhancement, % at 2 µM. Thyrotropin-releasing hormone receptor (Homo sapiens), P34981. 0.66% of 360,000 active. TRHR cells, fluo-8 calcium fluorescence, EC20 TRH enhancement; in the data active = enhancement above about 30%
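TRHR-expressing cells loaded with fluo-8 calcium dye were read kinetically (ex 480/em 530) during compound addition, then stimulated with an EC20 of TRH (10 nM final). Enhancement of the Gq-mediated intracellular calcium response was scored.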
Each line names hits and unclear results; the compound was inactive in the other large screens; ! = not active in a repeat. Rule as the data show it, unless noted: active = activation above about 30%; inactive = the rest.

O=S(=O)(NCC(c1cccnc1)N1CCN(c2ccc(F)cc2)CC1)c1cccs1 (stereo unspecified)	D1 antag -31
COc1ccc(O)c(C(=O)c2cnn(C(=O)c3cc(C)oc3C)c2)c1	D1 antag -46
CCOC(=O)C1=C(C)N=c2s/c(=C\c3ccc(OCC(=O)O)cc3)c(=O)n2C1c1ccc(Cl)cc1 (stereo unspecified)	D1 agonist 38.5
c1ccc(CNc2ncnc3nc[nH]c23)cc1	none
C=C[C@@H]1c2cc(C)ccc2N(S(=O)(=O)c2ccc(C)cc2)[C@H](c2ccc(OC(C)=O)cc2)C1(C#N)C#N	D1 agonist 39.6 (no result: D1 antag)
CNC(=S)SCCOc1ccccc1	none
Cc1cc(C)c(NC(=O)Cn2c(=O)n(Cc3ccco3)c(=O)c3ccc(C(=O)NC4CCCC4)cc32)c(C)c1	TRHR PAM 54.8
C[C@H](NC(=O)c1nc[nH]c1C(=O)NCCCCCNC(=O)OC(C)(C)C)C(=O)OCc1ccccc1	D1 antag -39
C=C(C)C(=O)Nc1cccc(C2=NOC3(C2)C[C@@H](C(N)=O)N(C(=O)c2ccc(OC)cc2)C3)c1 (stereo partly specified)	D1 antag -33
COC1(C(F)(F)F)NC(=O)N(c2ccc(F)cc2)C1=O (stereo unspecified)	none
Nc1sc(-c2ccccc2)n[n+]1Cc1cccc2cccnc12	D1 antag -43
CCOCc1c(C(=O)N2CCN(CCOc3ccc(Cl)cc3)CC2)oc2ccccc12	none
O=C(CCCN1C(=O)c2ccccc2C1=O)N1CCN(c2ccccn2)CC1	none
Cc1ccc(C(=O)N[C@@H](C)CN2C3=NC[C@H](C)N3C[C@H]2Cc2ccc(O)cc2)cc1Br	D1 antag -65.3
COc1cccc(OC)c1C(=O)Nc1sc2c(c1C(N)=O)CCN(Cc1ccccc1)C2	none
Cc1ccc2oc(=O)n(CCNC(=O)Nc3ccc(C)c(F)c3)c2c1	none
CCc1ccc(OCCOCC(O)CN2CCN(Cc3ccc(Cl)cc3)CC2)cc1 (stereo unspecified)	D1 agonist 40, D1 antag -36
Cc1ccc(Cn2c(=O)n(CCCCC(=O)NCCc3ccc(Cl)cc3)c(=O)c3ccccc32)cc1	none
CCOc1cc(/C=N/Nc2nnc(C)n2N)ccc1OC(C)=O	D1 antag -32.7
Cc1ccc(NC(=O)CSc2nc3c(c(=O)[nH]2)CCC3)cc1Cl	none
Cc1nc(N2CCN(Cc3ccccc3)CC2)nc2c1C(=O)CC(c1ccco1)C2 (stereo unspecified)	D1 antag -32.2
COc1ccccc1CNC(=O)C1CCN(S(=O)(=O)c2ccc(-n3cnnn3)cc2)CC1	D1 antag -39
COc1ccc2cc(C(N)=O)c(=Nc3ccccc3)oc2c1	none
Cc1ccccc1CN(C)C(=O)COC(=O)CSc1ccc([N+](=O)[O-])cc1	D1 antag -33
CCc1cccc(NC(=O)CSc2ncc3c(n2)-c2ccccc2N(Cc2ccccc2C)S3(=O)=O)c1	none
COc1ccccc1Nc1nc(C)c(C(=O)Nc2ccccc2)s1	D1 antag -38
COc1ccc(-n2c(-c3ccc(C)cc3)cc3c2CC(C)(C)CC3=O)c(OC)c1	none
CCCCn1cc(S(=O)(=O)c2ccc(CC)cc2)c(=O)c2cc(F)c(N3CCOCC3)cc21	none
O=C(COc1ccc(N2C(=O)c3ccccc3C2=O)cc1)c1ccccc1	D1 antag -32.1
CCn1c(C(=O)NC(C)c2ccc3c(c2)OCCO3)cc2sccc21 (stereo unspecified)	D1 antag -32
CCN(CC)CCC(c1ccc(OC)cc1)c1c(O)cc(OC)cc1OC (stereo unspecified)	D1 antag -31.5
CN(Cc1ccccc1)C(=O)c1nc2ccccn2c1CN1CCc2sccc2C1	D1 antag -33
COc1cc(OC)c2c(-c3ccccc3)cc(=O)oc2c1C(CC(=O)N1CCCC1)c1ccc2c(c1)OCO2 (stereo unspecified)	D1 antag -35.8
COc1ccccc1C(=O)Nc1ccc(-c2cc(C(F)(F)F)nn2-c2ccccc2)cc1	none
Cn1nc(C(F)(F)F)c(-c2cccc(C(F)(F)F)c2)c1NC(=O)c1ccco1	none
CCCc1cc(=O)n2[nH]c(NCc3c(Cl)cccc3Cl)nc2n1	none
COc1ccccc1OCC(=O)N(Cc1nc(-c2ccccc2)no1)C(C)C	none
Cn1c(SCC(=O)NCC2CCCO2)nnc1-c1ccc(S(=O)(=O)N2CCCC2)cc1 (stereo unspecified)	TRHR PAM 38
CCn1c(SCC(=O)N(C)C2CCS(=O)(=O)C2)nnc1-c1ccccc1 (stereo unspecified)	D1 antag -64.5
CCCSCCCNC(=O)CN1C(=O)COc2ccc(S(=O)(=O)N3CCC(C)CC3)cc21	none
CCOc1ccc(NC(=S)N(CCCN2CCCC2)Cc2cccn2Cc2ccc(Cl)cc2)cc1	D1 antag -47.8
Cc1cccc(CS(=O)(=O)c2ncc(Cl)c(C(=O)NCc3ccccc3)n2)c1	D1 antag -32
CCOC(=O)C1CCN(C(=O)Cn2c(=O)oc3cc(S(=O)(=O)N4CCCC4)ccc32)CC1	none
O=C(Nc1sc2c(c1C(=O)O)CCCCC2)c1ccccc1F	none
COCCn1c(C)cc(O)c(C(c2ccccc2OC)N2CCN(c3ccccc3)CC2)c1=O (stereo unspecified)	TRHR PAM 45
Cc1cccc(N2CCN(C(=O)c3cccc(N4C(=O)C5C6C=CC(C6)C5C4=O)c3)CC2C)c1 (stereo unspecified)	D1 antag -35.3
COc1cc(C(=O)NCC(c2ccc(N(C)C)cc2)N2CCc3ccccc32)cc(OC)c1OC (stereo unspecified)	none
COc1ccc(C(=O)N/N=C(/C)c2cccc(NC(=O)c3ccccc3F)c2)cc1	none
COc1ccc(C(=O)Nc2nnc(C)s2)cc1	none
O=C(COc1ccc(Br)cc1)Nc1ccc(C(=O)OC2CCCCC2)cc1	none
CCN(CC)c1ccc(/C=C2\C(=O)c3ccc(C(=O)O)cc3C2=O)cc1	D1 agonist 354, TRHR ag 106
O=C(Cc1cccs1)Nc1ccc(Cl)c(S(=O)(=O)N2CCOCC2)c1	D1 antag -33
CCOc1ccc(S(=O)(=O)N2CCN(C)CC2)c(C)c1C	D1 antag -50
O=C1/C(=C\c2ccco2)SC(=S)N1C1CCCCC1	D1 potentiator 34.5
COc1ccc(N2CCN(C(=O)c3ccccc3)CC2)c([N+](=O)[O-])c1	none
O=C1c2ccccc2C(=O)N1Cc1ccccn1	D1 antag -37
Cc1ccc(/C=C(\C#N)C(=O)Nc2cccc(Br)c2)o1	none
CCc1ccc(/C=C/C(=O)c2ccc(N3CCOCC3)cc2)cc1	none
Cc1cc(NC(=O)c2c(-c3c(F)cccc3Cl)noc2C)no1	none
CCC(=O)N1CCc2cc(CNS(=O)(=O)c3ccccc3F)ccc21	none
O=c1c(-c2ccccc2)c(-c2ccccc2)oc2cc(O)cc(O)c12	D1 agonist 40
O=C(Nc1ccc(S(=O)(=O)Nc2nccs2)cc1)c1cccc(F)c1	D1 antag -46.7
